Compounds without any hit were thinned out: in the full panel of roughly 83,000, 20% have a hit.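 A percent growth of 40 corresponds to 60% growth inhibition; 0 means no net growth; -100 means all cells died. Active threshold: below 10.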 A number with no mark means an inactive call. The source made the active and inactive calls.
Assays:
Test in all cases: NCI-60 one-dose screen, 48 h (100 = growth as untreated, 0 = no growth, -100 = all killed)
Conditions in all cases: 10 µM unless noted
[1] = tested on: HCT-15 colon
[2] = tested on: HT29 colon
[3] = tested on: SNB-75 CNS
[4] = tested on: SNB-19 CNS
[5] = tested on: U251 CNS
[6] = tested on: PC-3 prostate
[7] = tested on: SK-MEL-5 melanoma
[8] = tested on: UACC-62 melanoma
[9] = tested on: LOX IMVI melanoma
[10] = tested on: SK-MEL-28 melanoma
[11] = tested on: EKVX NSCLC
[12] = tested on: SN12C renal
[13] = tested on: UO-31 renal
[14] = tested on: TK-10 renal
[15] = tested on: ACHN renal
[16] = tested on: CAKI-1 renal
[17] = tested on: A498 renal
[18] = tested on: CCRF-CEM leukemia
[19] = tested on: MOLT-4 leukemia

Compound | growth [1] | growth [2] | growth [3] | growth [4] | growth [5] | growth [6] | growth [7] | growth [8] | growth [9] | growth [10] | growth [11] | growth [12] | growth [13] | growth [14] | growth [15] | growth [16] | growth [17] | growth [18] | growth [19]
COc1ccc(Cc2cc(-c3ccccc3C)n[nH]c2=O)cc1 | 107% | 98.1% | 72.7% | 87.1% | 100% | 81.7% | 99.2% | 94.8% | 109% | 106% | 108% | 92.3% | 76.8% | 116% | 104% | 109% | 87.2% | -41.2% (active) | 96.9%
NC(=O)c1c(OCc2c(F)cc(Br)cc2F)nsc1NC(=O)NCCCCN1CCCC1 | 5.99% (active) | -38.9% (active) | -79.9% (active) | 5.06% (active) | -83.3% (active) | 3.22% (active) | -99.1% (active) | -75.6% (active) | -90.6% (active) | -74.6% (active) | 4.31% (active) | 0.752% (active) | -76.8% (active) | -1.76% (active) | -29.7% (active) | -26.2% (active) | -13.8% (active) | 2.77% (active) | -16.4% (active)
Cn1cc(-c2cnn3c(N)c(Br)c([C@@H]4CCCNC4)nc23)cn1 | 60.6% | 23% | 20.5% | 52.1% | 61% | 42.8% | 28.6% | 63.7% | 22% | 72.5% | 58.7% | 37.6% | 28% | 33.4% | 19.8% | 17.3% | -8.93% (active) | 19.9% | 7.79% (active)
Cc1cc(Nc2cc(N3CCN(C)CC3)nc(Sc3ccc(NC(=O)C4CC4)cc3)n2)n[nH]1 | 40.2% | 0.79% (active) | 0.133% (active) | 46.8% | 30% | 35.2% | 9.58% (active) | 13% | -69.2% (active) | 34.4% | 76.6% | 33.4% | 22.3% | 38.8% | 42.4% | 31.8% | -16% (active) | 35.6% | 26%
C/C(=C(/c1ccc(Cl)cc1)c1ccc(OCCN2CCCCCC2)cc1)c1ccccc1 | 20.3% | 8.45% (active) | 88.4% | 88.4% | 73.1% | 69.3% | 69.5% | 90% | 62.6% | 88% | 70.2% | 87.6% | 70.9% | 101% | 96.3% | 96.9% | 86% | 68.9% | 82%
CC/C(=C(\c1ccc(OCCN2CCCCCCC2)cc1)c1ccc(OC(=O)C2CCCCC2)cc1)c1ccc(Cl)cc1 | 94.3% | 86.9% | 99.7% | 110% | 98.9% | 91.4% | 102% | 108% | 102% | 96.3% | 105% | 93.6% | 73.8% | 110% | 97.2% | 93.8% | 63.7% | 88.9% | 88.9%
COc1ccc(Br)cc1NC(=O)Nc1cccc2c1ccn2Cc1ccnc(N)c1 | 1.92% (active) | -40.6% (active) | 26.7% | 37.3% | 13.9% | 17.3% | 23.5% | 29% | -68% (active) | 53.3% | 31.3% | 40.9% | 9.39% (active) | 22.1% | 24.1% | 15% | -2.46% (active) | 27.3% | 8.16% (active)
COc1cc2ncnc(Nc3cccc(Cl)c3F)c2cc1OC(=O)N1CCN(C)C[C@H]1C | 75.1% | 53.9% | 71% | 83.4% | 75.8% | 64.4% | 81.3% | 77.3% | 79.6% | 87.3% | 57.8% | 50.1% | 41.6% | 28.1% | 19.5% | 43.2% | 82.8% | 74.7% | 67.7%
C=C1C(=O)O[C@H]2[C@H]1CC/C(C=Nc1c(N)cc(C(F)(F)F)cc1C(F)(F)F)=C\CC[C@@]1(C)O[C@@H]21 | -31.1% (active) | -15.2% (active) | 48.6% | 36.8% | 8.57% (active) | -12.8% (active) | -43.6% (active) | -57.1% (active) | -87.5% (active) | -17.2% (active) | -36.2% (active) | -43.2% (active) | -89.8% (active) | -41% (active) | -89.4% (active) | -59.3% (active) | 34.8% | 4.15% (active) | -13.5% (active)
Cn1cc(-c2[nH]c3cc(NC(=O)[C@H](N)C4CCCCC4)cc4c3c2C=NNC4=O)cn1 | 20.1% | -11.1% (active) | -70.2% (active) | -24.4% (active) | -83.3% (active) | 7.2% (active) | -36.6% (active) | 26.1% | -73.4% (active) | -70% (active) | 33.1% | -11.5% (active) | -13.6% (active) | 17.1% | 4.51% (active) | 9.72% (active) | -43.7% (active) | -29.4% (active) | -36.8% (active)

Reference: PubChem BioAssay (NCI)
